Measured values: PubChem BioAssay (NCATS)
Results filed as inconclusive are left out. Calls of active or inactive are those of the source. The call rests on the fitted dose curve; in most records, active means well fitted curve in the direction sought with a large enough effect; inconclusive means small, poorly fitted or top-dose-only effect, or another doubt; inactive means no such curve, though single readings can be large; an effect the other way counts as inactive or inconclusive.

Columns and labels:
[1] = system: NAD(P)H diaphorase (Clostridium kluyveri); assay: Diaphorse counterscreen qHTS: Assay Interference Panel against the NCATS CANVASS Library (AID 1347362); settings: Diaphorase enzyme, resazurin to resorufin fluorescence; series mostly up to 57.5 µM
How it was run: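 Counterscreen for coupling-enzyme interference: resorufin fluorescence from resazurin/NADH turnover, read after 5 min at room temperature. Compounds were tested over an 11-point series after 15 min dark preincubation with diaphorase in PBS-Tween.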

[2] = biological target: Luciferin 4-monooxygenase (Photinus pyralis) (UniProt P08659); assay: Firefly luciferase counterscreen qHTS: Assay Interference Panel against the NCATS CANVASS Library (AID 1347363); settings: purified firefly luciferase, luminescence inhibition, 5 min; series mostly up to 57.5 µM
Luciferin 4-monooxygenase (Photinus pyralis), sequence (P08659 whole entry, looked up): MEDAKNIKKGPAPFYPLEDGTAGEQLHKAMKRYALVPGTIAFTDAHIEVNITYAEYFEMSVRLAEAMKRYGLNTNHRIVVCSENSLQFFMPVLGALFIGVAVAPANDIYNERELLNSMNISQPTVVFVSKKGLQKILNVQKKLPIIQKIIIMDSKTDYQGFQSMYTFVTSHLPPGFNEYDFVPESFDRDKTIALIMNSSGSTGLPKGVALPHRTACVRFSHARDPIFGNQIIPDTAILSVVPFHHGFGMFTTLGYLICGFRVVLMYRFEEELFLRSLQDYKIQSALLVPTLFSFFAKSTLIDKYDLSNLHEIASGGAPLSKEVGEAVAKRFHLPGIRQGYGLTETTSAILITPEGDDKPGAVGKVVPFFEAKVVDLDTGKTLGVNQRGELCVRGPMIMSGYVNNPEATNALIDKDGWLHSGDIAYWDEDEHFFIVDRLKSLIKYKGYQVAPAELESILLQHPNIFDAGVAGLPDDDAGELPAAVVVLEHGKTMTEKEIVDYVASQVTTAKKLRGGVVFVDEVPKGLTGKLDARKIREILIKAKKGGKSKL
How it was run: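 Luminescence inhibition readout: compounds (11-point qHTS) sat 15 min at room temperature with substrate mix (0.013 mM luciferin and ATP), then firefly luciferase was added and signal read 5 min later.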

[3] = KB-8-5-11 Cancer Cell Toxicity qHTS against the NCATS CANVASS Library (AID 1347364); settings: KB-8-5-11 MDR cells viability, CellTiter-Glo, 72 h; at 46.1 µM (top of the series); further: nearly all actives have a fitted effect of over 75% in size
How it was run: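 Plate 500 KB-8-5-11 cells per well in DMEM + 10% FBS, add compounds by pin transfer, incubate 72 hr at 37C. Add CellTiter-Glo, wait 10 minutes at room temperature, read luminescence.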

[4] = KB-3-1 Cancer Cell Toxicity qHTS against the NCATS CANVASS Library (AID 1347366); settings: KB-3-1 viability, CellTiter-Glo luminescence, 72 h; at 46.1 µM (top of the series); further: nearly all actives have a fitted effect of over 75% in size
How it was run: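 Cytotoxicity toward KB-3-1 cells (500/well, DMEM + 10% FBS) was scored by CellTiter-Glo luminescence following 72 hr exposure at 37C, with bortezomib titrated as control.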

[5] = qHTS for ATAD5 Agonist screened against the NCATS CANVASS Library (AID 1347367); settings: HEK293T ATAD5-luciferase reporter, luminescence, 16 h; series mostly up to 46.1 µM;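 further: luciferase reporter driven by ATAD5 which rises upon DNA damage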
How it was run: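 Genotoxicity was scored as increased ATAD5-luciferase luminescence in HEK293T after 16hr of exposure, with cell viability measured by fluorescence beforehand in the same well.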

[6] = MCF7 Cancer Cell Toxicity qHTS against the NCATS CANVASS Library (AID 1347369); settings: MCF7 viability, ATP luminescence (CellTiter-Glo), 72 h; at 46 µM (top of the series)
How it was run: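 This 72 hr qHTS scored MCF7 viability by CellTiterGlo luminescence, with 500 cells/well; bortezomib titration ran as control.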

[7] = qHTS for ATAD5 Antagonist screened against the NCATS CANVASS Library (AID 1347370); settings: HEK293T-ATAD5-luc, 5-FUrd stimulated, luminescence, 16 h; series mostly up to 46.1 µM;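 further: HEK293T cells carrying an ATAD5 luciferase reporter co-treated with 10 µM 5-fluorouridine; nearly all actives have a fitted effect of over 65% in size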
How it was run: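 HEK293T cells with stably integrated ATAD5-luciferase reporter, 2000/well, 5 h attachment; compounds plus 10 µM 5-fluorouridine, 16 h at 37 °C. Luciferase luminescence read, with CellTiter-Fluor viability read first.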

[8] = J3T Cancer Cell Toxicity qHTS against the NCATS CANVASS Library (AID 1347371); settings: J3T dog glioma viability, ATP luminescence, 72 h; series mostly up to 46.1 µM;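 further: J3T is a canine glioma cancer cell line seeded at 500 cells per well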
How it was run: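 Cells plated at 500 per well, compounds pin-transferred, plates incubated 72 hr at 37C, then CellTiterGlo added and luminescence read to measure ATP content.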

[9] = biological target: Nuclear receptor subfamily 1 group I member 3 (Homo sapiens) (UniProt Q14994); assay: qHTS for Constitutive Androstane Receptor (CAR) Antagonist screened against the NCATS CANVASS Library (AID 1347372); settings: HepG2-hCAR-CYP2B6 luciferase, CITCO-stimulated antagonist mode; series mostly up to 46.1 µM;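 further: cells stimulated with 50 nM CITCO agonist so inhibition reflects antagonism; luciferase from CYP2B6 promoter reporter driven by hCAR in HepG2 cells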
Nuclear receptor subfamily 1 group I member 3 (Homo sapiens), sequence (Q14994 whole entry, looked up): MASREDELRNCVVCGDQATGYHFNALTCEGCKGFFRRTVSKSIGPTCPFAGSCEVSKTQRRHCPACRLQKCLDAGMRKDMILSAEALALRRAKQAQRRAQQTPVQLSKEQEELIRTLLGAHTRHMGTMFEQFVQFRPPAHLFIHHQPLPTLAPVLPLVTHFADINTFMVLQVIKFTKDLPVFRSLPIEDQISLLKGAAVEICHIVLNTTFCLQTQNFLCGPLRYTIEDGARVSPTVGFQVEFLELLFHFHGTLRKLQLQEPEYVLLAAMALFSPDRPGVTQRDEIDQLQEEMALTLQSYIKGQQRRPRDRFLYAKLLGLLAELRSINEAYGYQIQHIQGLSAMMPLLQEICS
How it was run: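 HepG2-CYP2B6-hCAR double-stable cells plated, 4hr attach; cpd pin-transferred; CITCO 50 nM final; 24hr 37C/5% CO2; CellTiter-Fluor 1hr (fluorescence), then ONE-Glo luminescence.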

[10] = biological target: Nuclear receptor subfamily 1 group I member 3 (Homo sapiens) (UniProt Q14994); assay: qHTS for Constitutive Androstane Receptor (CAR) Agonist screened against the NCATS CANVASS Library (AID 1347373); settings: HepG2-hCAR-CYP2B6 luciferase reporter, ONE-Glo luminescence; series mostly up to 46.1 µM;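 further: every well also contained 1.5 µM PK11195 alongside the test compound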
How it was run: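 HepG2-hCAR-CYP2B6 cells, 2500/well, attached 4hr; cpd + PK11195 1.5uM final; 24hr 37C 5% CO2. CellTiter-Fluor viability read, then ONE-Glo luminescence for CAR activation.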

[11] = 10-beta competent E. coli microbial cell viability qHTS against the NCATS CANVASS Library (AID 1347376); settings: E. coli 10-beta viability, BacTiter-Glo ATP luminescence, overnight; series mostly up to 46.1 µM
How it was run: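 E. coli 10-beta, 0.2 OD; cpds 11-pt; o/n 37C, 5% CO2; BacTiter-Glo 20 min RT; luminescence (ATP) = viable cells. Daunomycin ctrl.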

[12] = qHTS for H2AX Agonists against the NCATS CANVASS Library (AID 1347378); settings: CHO-K1 H2AX phosphorylation, HTRF TR-FRET, 3 h; series mostly up to 76.9 µM;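 further: phospho-H2AX S139 level in CHO-K1 lysates by TR-FRET emission ratio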
How it was run: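 Signal is the 665/620 nm emission ratio from europium cryptate and d2 antibody pair, rising with S139-phosphorylated H2AX. CHO-K1 cells saw test agents for 3 hr at 37C; detection ran 24 hr at room temperature.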

[13] = qHTS for Inflammasome Signaling Inhibitors: IL-1-beta AlphaLISA screen against the NCATS CANVASS Library (AID 1347379); settings: THP-1 LPS/ATP, IL-1B AlphaLISA secretion, 16 h; series mostly up to 57.5 µM;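 further: human THP-1 cells primed with LPS then triggered with ATP; secreted IL-1B measured as AlphaLISA emission at 615 nm; lower signal means less IL-1B release which is the wanted effect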
How it was run: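 THP-1 cells pretreated 1 hr with compound (up to 57.5 uM final), then stimulated with LPS (250 ng/mL final) and ATP (1.25 mM final). Secreted IL-1B measured by AlphaLISA after 16 hr; glyburide as positive control.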

[14] = qHTS for Antimalaria activity screened against the NCATS CANVASS Library (AID 1347380);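 further: Plasmodium falciparum strain Dd2 asexual parasites grown in red blood cells; nearly all actives have a fitted effect of over 40% in size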; settings: P. falciparum Dd2 growth, SYBR Green fluorescence, 72 h; series mostly up to 28.7 µM
How it was run: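 Dd2 strain, infected erythrocytes 2.5% Hct final / 0.3% parasitemia. 11-pt qHTS titration, 72 h, 37C, 5% O2, 5% CO2. Lysis buffer + SYBR Green, 18 h, fluorescence 485/535 nm.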

[15] = Inflammasome Signaling qHTS Counterscreen: IL-1-beta AlphaLISA counterscreen against the NCATS CANVASS Library (AID 1347381); settings: Purified IL-1beta AlphaLISA signal interference counterscreen; series mostly up to 57.5 µM;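 further: cell-free check with purified IL-1β in medium and no THP-1 cells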
How it was run: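 Cell-free interference check: compounds added to medium spiked with 4 pg purified IL-1β. Anti-IL-1β acceptor beads (6 ug/mL) with 0.6 nM biotinylated antibody added for 1 h at RT, then streptavidin donor beads (24 ug/mL) for 30 min in the dark. AlphaLISA read at 680/615 nm.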

[16] = Cytotoxicity qHTS for assessment of Hepg2 cells membrane integrity screened against the NCATS CANVASS Library (AID 1347387); settings: HepG2 LDH release (CytoTox-ONE) fluorescence, 5 h; series mostly up to 46.1 µM
How it was run: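 qHTS, 11-pt conc. series, 0.59 nM - 46 uM final; HepG2 2000 cells/well, overnight attachment; 5 hr compound exposure 37C/5% CO2; CytoTox-ONE, 10 min RT; fluorescence ex560/em590 = LDH from damaged membranes.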

[17] = qHTS assay for small molecule disruptors of mitochondrial membrane potential screened against the NCATS CANVASS Library (AID 1347389); settings: HepG2 mitochondrial membrane potential, m-MPI red/green ratio, 1.5 h; series mostly up to 46.1 µM; further: nearly all actives have a fitted effect of over 60% in size
How it was run: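 HepG2, 2,000 cells/well, attached overnight; compound 1 hr, 37C, 5% CO2; Mito-MPS dye 30 min, 37C; fluorescence 535 nm (monomer) and 590 nm (aggregate); decreased 590/535 ratio = depolarization.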

[18] = Secretion counterscreen for inhibitors of the SERCaMP assay screened against the NCATS CANVASS Library (AID 1347390); settings: SH-SY5Y constitutive GLuc secretion, luminescence, 20 h; series mostly up to 76.6 µM;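 further: light from luciferase secreted into medium read as a measure of general secretion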
How it was run: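 Natural products are titrated in an 11-point series up to 77 uM onto SH-SY5Y-GLuc STOP cells for 20 h. Secreted reporter activity is measured as coelenterazine-driven luminescence, with Brefeldin A on each plate.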

[19] = qHTS for activators of Nrf2/ARE signaling pathway screened against the NCATS CANVASS Library (AID 1347391); settings: ARE-bla HepG2, beta-lactamase reporter, 16 h; series mostly up to 46.1 µM; further: nearly all actives have a fitted effect of over 60% in size
How it was run: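 Plate ARE-bla HepG2 cells at 2000/well and let them settle 5 h. Pin-transfer compounds in DMSO, incubate 16 h at 37C. Load CCF4 for 2 h at room temperature and read blue/green fluorescence.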

[20] = qHTS for activators of dead-cell proteases activity screened against the NCATS CANVASS Library (AID 1347392); settings: HepG2 cytotoxicity, dead-cell protease luminescence, 5 h; series mostly up to 46.1 µM;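 further: luminescence from protease leaking out of membrane-damaged cells cleaving impermeant substrate; rising signal means more cytotoxicity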
How it was run: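 Compounds are pin-transferred onto attached HepG2 cells, giving 11 final concentrations. After 5 h at 37C, AAF-aminoluciferin reagent is added and luminescence is recorded at room temperature.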

Measured: outcome

CN1CCC[C@@H]1c1cccnc1
inactive: all assays above
